Experimental data: ChEMBL document CHEMBL4513216, “Probing the Open Global Health Chemical Diversity Library for Multistage-Active Starting Points for Next-Generation Antimalarials” (ACS Infect Dis, 2020)
In all, about 65,000 compounds went through this assay and about 2,100 (3.2%) showed an effect of 50% or more. The median lay at about -52%. Many of the other results were omitted from the sample, so strong results are more common in it than they were.

test system: Plasmodium falciparum; assay: Screen against P. falciparum Asexual Blood Stage (ABS), at 5uM; assay type: functional, Dd2; settings: tested at 5 uM

| SMILES | INHIBITION [%] |
| --- | --- |
| Cc1cnn(CCC(=O)N2CCC3(CCC(=O)N(CC4CC4)C3)CC2)c1 | -49 |
| CN(C)c1ncc(-c2ccc(C(N)=O)cc2)c(C2CCNC2)n1 (configuration not stated) | -37.9 |
| CC(O)CCN(C)S(=O)(=O)Cc1ccc(Br)cc1 (configuration not stated) | -23.8 |
| Cc1ccc(CN2CCOC3(COCCN(CCN(C)C)C3)C2)o1 (configuration not stated) | -69.1 |
| COCCN(C/C=C/c1ccccc1)Cc1ccccn1 | 23.1 |
| CCN(CC)CC1CN(Cc2ccco2)Cc2nccn2C1 (configuration not stated) | -52.4 |
| CN(C)c1nc(N)nc(CN2CCCC2c2ccsc2)n1 (configuration not stated) | 26.9 |
| Cc1ccc(NC2CCN(C(=O)c3cccc4[nH]ncc34)CC2)nn1 | -12.4 |
| CC(=O)NCC(=O)N1CCn2cc(CN3CCCCC3)nc2C1 | -144 |
| COc1ccc(OC)c(C2CCN(C3CCOCC3)C2)c1 (configuration not stated) | -74.2 |
| CN(C)C(=O)CN1CCC(c2cncc(-c3cccc(Cl)c3)n2)CC1 | -53.1 |
| Cc1cccnc1C(Cc1ccsc1)NC(=O)Cn1cccnc1=O (configuration not stated) | 4.78 |
| O=C(NC1CCNCC1)C1(N2CCCCC2)Cc2ccccc2C1 | 62.9 |
| Cc1cnc(C(=O)N[C@H]2CN(CCS(C)(=O)=O)C[C@@H]2C2CC2)cn1 | -47.7 |
| CC(=O)N1CCN(CCNS(=O)(=O)c2cc(F)cc(F)c2)CC1 | -113 |
| CC(C)NCc1cccnc1N1CCN(c2ccccn2)CC1 | 3.69 |
| Cn1nc(COc2cccnc2)c2c1CCN(CC1CC1)C2 | -64 |
| Cc1nc(CN2CCCC(CCc3ccccc3F)C2)c[nH]1 (configuration not stated) | 36.5 |
| COc1ccc2[nH]nc(CN3CCC(C(=O)N4CCCCC4)CC3)c2c1 | 13.7 |
| Cc1noc(C)c1C(=O)N1Cc2ncn(C)c2C(COCC2CC2)C1 (configuration not stated) | -98.5 |
| COc1ccc(OCCNCc2c(C)nn(C)c2N(C)C)cc1 | -64.9 |
| CC(C)Cc1noc(CN2CCN(CCO)CC2)n1 | 0.0946 |
| O=C1CO[C@@H]2CN(CC3CC3)C[C@H]2N1Cc1cccc(F)c1 | -55 |
| COCC1Cn2nnc(-c3cnn(C)c3)c2CN1Cc1ccc(C)s1 (configuration not stated) | -9.62 |
| CCN1CCCC(CNC(=O)CCc2ccc(OC)c(F)c2)C1 (configuration not stated) | -71.6 |
| CC(C)CS(=O)(=O)Nc1ccc2c(c1)OCC(C)(C)C(=O)N2C | -28.6 |

| SMILES | INHIBITION [%] |
| --- | --- |
| Cc1nc2cc(C3CCN(Cc4cccc(F)c4F)C3)nn2c(O)c1C.O=C(O)CC(O)(CC(=O)O)C(=O)O (configuration not stated) | 59.6 |
| O=C(c1ccccc1)N1CCN(CC(O)c2ccc(F)cc2)CC1 (configuration not stated) | -120 |
| O=C(Nc1cnn(COc2ccc(F)cc2Cl)c1)C1CC1 | 67.2 |
| COc1ccc(C)cc1CN(Cc1ncc(C)o1)C1CCN(C)C1 (configuration not stated) | 38.7 |
| Cc1noc(NC(=O)c2cccc(Br)c2)n1 | -81.9 |
| COC(=O)c1ccc(N2CCN(C(=O)c3cccnc3)C(C)C2)cc1 (configuration not stated) | -5.1 |
| Cc1ccc(C(=O)NC(CN2CCCC2=O)c2ccccc2)cn1 (configuration not stated) | -81.3 |
| Brc1ccc(-c2nnc(CN(Cc3cccs3)CC3CCCO3)o2)s1 (configuration not stated) | -45.2 |
| CN(C)[C@@H]1CCN(S(C)(=O)=O)[C@H]1Cc1ccccc1 | 19.4 |
| c1cnc(N2CCC3(CCN(Cc4cccnc4)CC3)CC2)nc1 | -71.4 |
| Cc1ccccc1CN1CCC2(COCc3cnc(N(C)C)nc32)C1 (configuration not stated) | 54 |
| CNC(=O)c1cn2cc(-c3cccc(Cl)c3)n(CC=C(C)C)c(=O)c2n1 | 56.6 |
| Cc1noc([C@@H]2CCO[C@@H]3CCN(Cc4ccc(C)s4)C[C@@H]32)n1 | 10.3 |
| CCC(C(=O)N1CCS(=O)(=O)CC1)n1cccn1 (configuration not stated) | -77.5 |
| CCn1cc(S(=O)(=O)N2CCCCCC2c2cc(C)on2)cn1 (configuration not stated) | 16.1 |
| Cc1cccc(C(=O)Nc2cccc3c2CCCC3)n1 | -253 |
| Cc1cc(NC(=O)CN(c2ccccc2)C(C)C)on1 | -5.31 |
| CC(C)c1n[nH]c(C2CN(C(=O)Cn3ccccc3=O)CCO2)n1 (configuration not stated) | -40.5 |
| c1ccc(N2CCC(NCCc3ccc(-n4cccn4)cc3)CC2)nc1 | 39.6 |
| COc1ccc(CCN(C)C2CCCN(Cc3noc(C)n3)C2)cc1 (configuration not stated) | 60.6 |
| O=C(Cn1ccc2ccccc21)NC[C@@H]1CCCN2CCCC[C@H]12 | -14.5 |
| c1ccc(CN2Cc3nccn3CC(Cn3cccn3)C2)nc1 (configuration not stated) | -16.2 |
| CCC1CN(Cc2c(O)ccc3oc4c(c23)CCCC4)CCO1 (configuration not stated) | 60 |
| CC(C)(C)n1nnnc1CN(Cc1ccccc1)Cc1ccc(Cl)cc1 | 67.5 |
| Cc1nc(COCc2cnc3n2CCN(C)C3C)cs1 (configuration not stated) | -63.4 |
| CCc1cnc(N)nc1NCCn1cc(Cl)cn1 | 55.4 |

| SMILES | INHIBITION [%] |
| --- | --- |
| CC(=O)N1CCCC1c1cc(N2CCN(CC(C)(C)C)CC2)cc(C)n1 (configuration not stated) | -126 |
| CNC(=O)c1ccc(CNc2ccncc2Cl)cc1 | -24.6 |
| COc1ccccc1CNC(Cc1cccs1)c1nc(C)c(C)s1 (configuration not stated) | 59.8 |
| CCn1ncc2c1CCCC2NCc1cccc2c1OCCO2 (configuration not stated) | -36 |
| Cc1cccc(CN2CCC3(CCN(c4ncccn4)C3)C2=O)c1 (configuration not stated) | -63.6 |
| CCCc1noc(CCCC(=O)N2CCCC2c2cnn(C)c2)n1 (configuration not stated) | -37 |
| Cc1cc(C(=O)N2CCO[C@H]3[C@H](Oc4ccccn4)CC[C@@H]32)c(C)[nH]1 | 51.5 |
| COc1ccc(CN(C)[C@@H]2COC[C@H]2c2ccc(F)cc2)c(OC)c1 | 9.39 |
| CCS(=O)(=O)CCNC1CCN(c2nc3ccc(Cl)cc3s2)CC1 | -52 |
| CC(O)CN1CCc2[nH]nc(C(c3ccccc3)c3ccccc3)c2C1 (configuration not stated) | 42.3 |
| c1cc(C2CCN(c3ncnc4c3CCNCC4)CC2)ccn1 | 27.2 |
| CCn1cc(C(=O)N2CCCC(c3noc(C)n3)C2)cn1 (configuration not stated) | -71.8 |
| CN(C)c1cc2c(nn1)CCN(C(=O)C1Cc3ccccc3O1)C2 (configuration not stated) | -78.5 |
| CCN(c1ccc(C(=O)NCc2cc[nH]n2)cc1)C(C)C | 60.1 |
| NCCn1nc(C2CCN(Cc3ccc(Cl)c(Cl)c3)C2)c2nccnc21 (configuration not stated) | 63.5 |
| CCc1ccc(S(=O)(=O)NCC2CCN(c3cnccn3)CC2)s1 | -103 |
| CCN(CC)C(CNCc1ccc(O)cc1)c1ccco1 (configuration not stated) | 40.1 |
| CC(C)(C)NC(=O)C1CSCN1C(=O)CCc1ccco1 (configuration not stated) | -87.6 |
| COc1nccnc1N1CCC(C(=O)O)(n2ccc(C(C)(C)C)n2)CC1 | -5.61 |
| CCNC(=O)[C@@H]1C[C@@H](N)CN1Cc1ccc2cccc(Cl)c2n1 | 31.4 |
| Cn1cc(C2CCCN2Cc2csc(-c3ccsc3)n2)cn1 (configuration not stated) | -32.1 |
| CCOCC1CN(C2CCCC2)Cc2cnn(CC3CCOCC3)c21 (configuration not stated) | -1.53 |
| Cc1cccc(N2CCN(C(=O)Nc3cnn(CC(N)=O)c3)CC2)c1 | -67.3 |
| COc1ccccc1CC1CCCN(CC(=O)NC2CC2)C1 (configuration not stated) | 16.1 |
| CCN(Cc1cccc(Cl)c1)Cc1ncc(C(C)(C)C)o1 | -14.1 |
| N[C@@H]1CC[C@@H](Nc2nccc(CCC(F)(F)F)n2)C1 | -4.32 |

| SMILES | INHIBITION [%] |
| --- | --- |
| Cc1nnc(N2CC[C@H]3C[C@H](C(=O)N4CCOCC4)O[C@H]3C2)s1 | -42.1 |
| CSc1ccc(CN(C)C(=O)c2cc3c([nH]c2=O)CCCC3=O)cc1 | -31.6 |
| COc1cccc(OCCc2nc3c(cc2C(N)=O)CCC3)c1 | -58.5 |
| CC(C)(C)n1ncc2c1CCCC2NCc1ccc2c(c1)CCO2 (configuration not stated) | -0.776 |
| Cc1cccc(C(=O)N2CC[C@]3(C[C@H](OCc4ccccn4)CO3)C2)c1 | -121 |
| c1csc(CN2CCO[C@@H]3CN(C4CCOCC4)C[C@@H]3C2)c1 | -93.2 |
| Cc1c(C)n(CC(O)CN2CCCCCC2)c2c(Cl)cccc12 (configuration not stated) | 51.6 |
| CCO[C@H]1C[C@@H](O)C12CCN(C1CCN(c3ccccc3C)CC1)CC2 | 10.7 |
| Cc1c(C)n(Cc2ccccn2)c2nc3c(c(N)c12)CCCCCC3 | 60.3 |
| O=C1N(CCO)CCCC12CCN(Cc1nnc(C3CC3)o1)C2 (configuration not stated) | -77.7 |
| COc1ccccc1C(=O)N1Cc2cc(C)ccc2OCC1CN(C)C (configuration not stated) | 60.8 |
| OCCN(CCO)Cc1ccc(Br)c2cccnc12 | -26.05 |
| CNc1nccnc1C1CN(C(=O)c2c[nH]cn2)CCO1 (configuration not stated) | -87.7 |
| CN1CCC2(C=C(C(=O)N(C)C)c3ccccc32)CC1 | 61.5 |
| Cc1ccc(C(=O)N2CCC(O)(CN3CCc4ccccc4C3)C2)s1 (configuration not stated) | -64.4 |
| Cc1c(C(=O)NCCC(=O)N2CCCC2)cccc1-c1ccccn1 | -47.4 |
| CCCn1nc2c(cc1=O)CN(Cc1nc(CCOC)no1)CC2 | 62.4 |
| CCc1cc(C(=O)N2Cc3ccccc3OC3(CCOCC3)C2)on1 | -33.7 |
| CC(C)[C@H](NS(C)(=O)=O)C(=O)NCc1cc(-c2ccco2)nn1C | -141 |
| O=C(CC1COCCN1S(=O)(=O)c1ccccc1)NCc1ccccn1 (configuration not stated) | -170 |
| CCCn1ncc(CN(Cc2ccsc2)Cc2ccco2)c1C | -122 |
| Cc1cnc(NC(C)Cc2cccnc2)nc1N(C)C (configuration not stated) | 5.71 |
| CC(=O)N1CC[C@H](c2nc3cc(C)ccc3o2)C1 | -68.8 |
| Cc1cnn(CC2CCCN2Cc2nc3ccccc3nc2C)c1 (configuration not stated) | -88.9 |
